Laboratory results: the supplement of paper PMC9262897, “Low-cost anti-mycobacterial drug discovery using engineered E. coli” (Nature Communications, 2022)
Structures can show the parent of a compound that is named as a salt. ± gives the standard deviation of the averaged measurements.

How the values were obtained:
Test in all cases: growth (OD600 after 10 h); higher = more growth (less inhibition)
[1] = test system: E. coli TESEC Alr+ wild-type control; conditions: compound 0.1 mM; raw OD600 reference: median of DMSO wells 0.241, cell-free background 0.041
Procedure: (§1)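 TESEC Mtb Alr E. coli, or the Alr+ wild-type control, in 384-well plates with Prestwick library compounds at 0.1 mM and 1% DMSO, across arabinose induction levels of 1E3 to 1E7 nM. Growth is read as OD600 after 10 h at 37 °C in triplicate biological replicates.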

E. coli TESEC Mtb Alr [2] = conditions: compound 0.1 mM
Procedure: as §1

E. coli TESEC Mtb Asd = conditions: compound 0.1 mM
Procedure: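 TESEC E. coli strains in which the native enzyme is deleted and replaced by arabinose-inducible Mtb Asd, DapB, CysH or TrpD, each grown in its selective medium. Strains were screened against the Prestwick library at 0.1 mM and 1% DMSO in 384-well format at low and high arabinose induction. Growth is read as OD600 after 10 h in triplicate.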

[3] = test system: E. coli TESEC Alr+ wild-type control; conditions: compound 0.1 mM; raw OD600 reference: median of DMSO wells 0.49, cell-free background 0.052
Procedure: (§2)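 TESEC Mtb Alr E. coli (ΔaraC ΔtolC ΔentC Δalr ΔdadX, arabinose-inducible Mtb Alr) or the Alr+ wild-type control strain, grown in defined M9-fructose medium without D-alanine in 96-well plates with Prestwick library compounds at 0.1 mM and 1% DMSO. Low Alr induction is 0.1 µM arabinose and high induction is 10 mM arabinose.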

E. coli TESEC Mtb Alr [4] = conditions: compound 0.1 mM; remark: listed apart in the source
Procedure: as §2

[5] = arabinose 1000 nM, raw OD600 reference: median of DMSO wells 0.294, cell-free background 0.041
[6] = arabinose 10000 nM, raw OD600 reference: median of DMSO wells 0.264, cell-free background 0.041
[7] = arabinose 100000 nM, raw OD600 reference: median of DMSO wells 0.201, cell-free background 0.041
[8] = arabinose 1000000 nM, raw OD600 reference: median of DMSO wells 0.193, cell-free background 0.041
[9] = arabinose 10000000 nM, raw OD600 reference: median of DMSO wells 0.146, cell-free background 0.041
[10] = arabinose induction (level): High, raw OD600 reference: median of DMSO wells 0.331, cell-free background 0.041
[11] = arabinose induction (level): Low, raw OD600 reference: median of DMSO wells 0.417, cell-free background 0.041
[12] = arabinose 100 nM, raw OD600 reference: median of DMSO wells 0.413, cell-free background 0.052
[13] = arabinose 10000000 nM, raw OD600 reference: median of DMSO wells […], cell-free background 0.052

SMILES | growth [1] | growth (E. coli TESEC Mtb Alr [2]; [5]) | growth (E. coli TESEC Mtb Alr [2]; [6]) | growth (E. coli TESEC Mtb Alr [2]; [7]) | growth (E. coli TESEC Mtb Alr [2]; [8]) | growth (E. coli TESEC Mtb Alr [2]; [9]) | growth (E. coli TESEC Mtb Asd; [10]) | growth (E. coli TESEC Mtb Asd; [11]) | growth [3] | growth (E. coli TESEC Mtb Alr [4]; [12]) | growth (E. coli TESEC Mtb Alr [4]; [13])
CC(C)CC(=O)N[C@H](C(=O)N[C@H](C(=O)N[C@@H](CC(C)C)[C@@H](O)CC(=O)N[C@@H](C)C(=O)N[C@@H](CC(C)C)[C@@H](O)CC(=O)O)C(C)C)C(C)C [Pepstatin A] | 0.226 ± 0.0077 | 0.307 ± 0.0049 | 0.271 ± 0.0051 | 0.234 ± 0.043 | 0.202 ± 0.02 | 0.15 ± 0.0034 | 0.419 ± 0.028 | 0.427 ± 0.064 | 0.468 ± 0.053 | 0.412 ± 0.005 | 0.345 ± 0.036
COc1cc(N)c(Cl)cc1C(=O)NC1CCN(Cc2ccccc2)CC1 [Clebopride maleate] | 0.19 ± 0.002 | 0.263 ± 0.0076 | 0.24 ± 0.005 | 0.171 ± 0.016 | 0.132 ± 0.0034 | 0.129 ± 0.0055 | 0.163 ± 0.016 | 0.277 ± 0.036 | 0.474 ± 0.027 | 0.397 ± 0.0065 | 0.314 ± 0.016
C[C@]12CC[C@H]3C(=CCc4cc(O)ccc43)[C@@H]1CCC2=O [Equilin] | 0.126 ± 0.0019 | 0.17 ± 0.0095 | 0.226 ± 0.0079 | 0.154 ± 0.0054 | 0.0878 ± 0.0015 | 0.125 ± 0.0018 | 0.159 ± 0.0023 | 0.258 ± 0.044 | 0.424 ± 0.0094 | 0.388 ± 0.0096 | 0.163 ± 0.0075
Fc1ccc(C(c2ccc(F)cc2)N2CCN(C/C=C/c3ccccc3)CC2)cc1 [Flunarizine dihydrochloride] | 0.0778 ± 0.012 | 0.11 ± 0.019 | 0.0787 ± 0.0024 | 0.116 ± 0.012 | 0.0591 ± 0.0018 | 0.0509 ± 0.0027 | 0.0843 ± 0.013 | 0.056 ± 0.0016 | 0.234 ± 0.0076 | 0.318 ± 0.037 | 0.128 ± 0.014
O=C1CC[C@@H](C(=O)N2CSC[C@H]2C(=O)O)N1 [Pidotimod] | 0.231 ± 0.0032 | 0.29 ± 0.003 | 0.261 ± 0.005 | 0.184 ± 0.032 | 0.217 ± 0.033 | 0.135 ± 0.0014 | 0.271 ± 0.059 | 0.415 ± 0.024 | 0.536 ± 0.1 | 0.42 ± 0.011 | 0.335 ± 0.0057
CC(=O)O[C@]1(C(C)=O)CC[C@H]2[C@@H]3C=C(C)C4=CC(=O)CC[C@@H]4[C@H]3CC[C@@]21C [Nomegestrol acetate] | 0.1345 ± 0.001 | 0.127 ± 0.02 | 0.0606 ± 0.0005 | 0.124 ± 0.0062 | 0.061 ± 0.0017 | 0.0997 ± 0.0051 | 0.126 ± 0.018 | 0.104 ± 0.0027 | 0.14 ± 0.0081 | 0.229 ± 0.082 | 0.0935 ± 0.015
NS(=O)(=O)c1cc2c(cc1Cl)N=C(CSCc1ccccc1)NS2(=O)=O [Benzthiazide] | 0.241 ± 0.008 | 0.292 ± 0.023 | 0.254 ± 0.0055 | 0.171 ± 0.017 | 0.169 ± 0.0062 | 0.132 ± 0.0022 | 0.286 ± 0.026 | 0.487 ± 0.025 | 0.606 ± 0.051 | 0.405 ± 0.0095 | 0.3136 ± 0.0011
Nc1nc(=O)c2nc(CNc3ccc(C(=O)N[C@@H](CCC(=O)O)C(=O)O)cc3)cnc2[nH]1 [Folic acid] | 0.25 ± 0.0064 | 0.306 ± 0.0062 | 0.239 ± 0.0047 | 0.244 ± 0.028 | 0.149 ± 0.0059 | 0.1653 ± 0.0014 | 0.219 ± 0.037 | 0.318 ± 0.021 | 0.446 ± 0.02 | 0.407 ± 0.011 | 0.34 ± 0.02
Clc1ccc(COC(Cn2ccnc2)c2ccc(Cl)cc2Cl)cc1 (centres undefined) [Econazole nitrate] | 0.0521 ± 0.0032 | 0.048 ± 0.0022 | 0.05773 ± 5.8e-05 | 0.0544 ± 0.0013 | 0.0574 ± 0.0015 | 0.0483 ± 0.0014 | 0.0469 ± 0.00075 | 0.04693 ± 0.00042 | 0.056 ± 0.002 | 0.059 ± 0.0077 | 0.0553 ± 0.0037
